Screening data from PubChem BioAssay.
The list is not random: actives were taken first. Their share in the collection is about 0.86%.
HIV TAR-Tat – HIV-1 TAR-Tat binding disruption | z-score (test concentration not listed) | 0.6% of 100,000 active | AID 1259389 | HIV-1 TAR RNA, Tat peptide displacement FRET; active compounds read high; active = z-score of 3 or more in at least 2 runs
CDC25B-CDK2 inh – human CDC25B-CDK2/CyclinA binding inhibition; HTRF CDC25B-CDK2/CyclinA binding, anti-His/anti-Flag; active compounds read high; z-score (test concentration not listed); 0.72% of 94,000 active; in the data active = z-score above about 3.2
Large screens that a line does not name were inactive.

CCc1c(C)nc2ncnn2c1Nc1ccc(N2CCN(S(C)(=O)=O)CC2)cc1	none
COC(=O)c1cccc(NC(=O)Nc2ccccc2)c1	none (no result: HIV TAR-Tat)
COc1ccc(C2CC(=O)N3CN(c4ccc(N(C)C)cc4)CSC3=C2C#N)cc1 (stereo not drawn)	CDC25B-CDK2 inh 5.5
CC(C)CCN1C(=O)Cn2cccc2C1C(=O)NC1CCC(C)CC1 (stereo not drawn)	none
COC(=O)c1c(-n2cccc2)sc2c1CCN(C(C)=O)C2	none (no result: HIV TAR-Tat)
CC(C)c1ccc2c(c1)-c1ccccc1S(=O)(=O)N2CC(=O)NCC1CCCO1 (stereo not drawn)	none
O=C1CC(c2ccc(-c3ccccc3)cc2)c2cc3c(cc2N1)OCCO3 (stereo not drawn)	none
CC1CCc2cc(F)ccc2N1S(=O)(=O)c1ccc(N2CCCCS2(=O)=O)cc1 (stereo not drawn)	none (no result: CDC25B-CDK2 inh)
O=C(C1CCCN(S(=O)(=O)N2CCOCC2)C1)N1CCN(c2ccc(F)cc2)CC1 (stereo not drawn)	none (no result: CDC25B-CDK2 inh)
Cc1cc(C(=O)C(=O)Nc2ccc(Br)cc2)c(C)n1-c1ccc(F)cc1	none
CCOC(=O)c1c(NC(=O)CSc2nc3c(cc2C#N)C(=O)CCC3)sc2c1CCCC2	none
COc1ccc(N2CSC3=C(C#N)C(c4ccc(Cl)cc4)CC(=O)N3C2)cc1OC (stereo not drawn)	none
Cc1c(N)ccc2[nH]c(-c3ccc(N)cc3)nc12	none
COc1ccc(S(=O)(=O)N2CCN(c3cc(N4CCCC4)nc(C)n3)CC2)c(C)c1C	none
COc1ccc(-c2nnc3ccccc3c2C(=O)O)cc1	none
O=c1cc(-c2ccc(O)c(O)c2)oc2cc(O)c([C@@H]3O[C@H](CO)[C@@H](O)[C@H](O)[C@H]3O)c(O)c12	HIV TAR-Tat 26 (no result: CDC25B-CDK2 inh)
CCNc1cc(N2CCN(C(=O)c3ccco3)CC2)c2noc3c2c1C(=O)c1ccccc1-3	none
COc1ccc(Cl)cc1NC(=O)Cn1nc2c(cc1=O)CCC2	none
Nc1ccc2nc(CCC(=O)O)[nH]c2c1	CDC25B-CDK2 inh 18.6
CC(=O)N1CCCc2cc(S(=O)(=O)N3CCCC(C(=O)N4CCOCC4)C3)ccc21 (stereo not drawn)	none (no result: CDC25B-CDK2 inh)
CCOc1ccccc1NC(=O)Nc1c(C)nc2nc[nH]n2c1=O	none (no result: CDC25B-CDK2 inh)
CCCCSc1nnc(NC(=O)c2nn(-c3ccc(F)cc3)ccc2=O)s1	none
Cc1ccc(S(=O)(=O)Nc2cc(Sc3nc4ccccc4[nH]3)c(O)c3ccccc23)cc1	CDC25B-CDK2 inh 18 (no result: HIV TAR-Tat)
Cc1sc2ncn(CC(=O)N3CCN(C)CC3)c(=O)c2c1S(=O)(=O)N1CCCCC1	none (no result: HIV TAR-Tat)
CCn1c2ccccc2c2cc(CN3CCN(S(C)(=O)=O)CC3)ccc21	none
O=C(NCc1ccc2c(c1)OCO2)c1ccc2nc3[nH]c4ccccc4c3nc2c1	none (no result: CDC25B-CDK2 inh)
O=C(O)c1cccc(-c2nc3ccccc3[nH]2)c1	none (no result: HIV TAR-Tat)
Cc1ccc(CCNc2c(-c3ccc(C)c(C)c3)c(=O)c2=O)cc1	none (no result: CDC25B-CDK2 inh)
COc1ccc2scc(N3CCCCC3)c(=O)c2c1	none (no result: CDC25B-CDK2 inh)
CC(C)(C)C1(O)C(=O)Nc2ccccc21 (stereo not drawn)	none
N#CC1=C2SCN(c3ccc(Cl)cc3)CN2C(=O)CC1c1ccccc1 (stereo not drawn)	CDC25B-CDK2 inh 7.3
COC(=O)C1CCN(C(=O)C2c3ccccc3Oc3ccccc32)CC1	none
Cc1cc(C)c2c(=O)cc(CN3CCN(C(=O)c4cccs4)CC3)[nH]c2c1	none (no result: CDC25B-CDK2 inh)
O=C1NC(=S)N/C1=C/c1ccc(-c2cc(C(=O)O)ccc2Cl)o1	CDC25B-CDK2 inh 3.6 (no result: HIV TAR-Tat)
O=S(=O)(c1cccc2cccnc12)N1CCc2ccccc2C1	none (no result: HIV TAR-Tat)
CCOc1ccc2ncc(S(=O)(=O)c3ccccc3)c(Nc3cccc(OC)c3)c2c1	none
CCn1cnc2cc(-c3noc(C(NC(=O)c4ccco4)C(C)C)n3)ccc21 (stereo not drawn)	none (no result: CDC25B-CDK2 inh)
Cc1cccc(CN2C(C(C)C)Nc3cc(C)ccc3S2(=O)=O)c1 (stereo not drawn)	none (no result: CDC25B-CDK2 inh)
C=CCN(C(=O)C1CCCN(S(=O)(=O)c2ccc3c(c2)oc(=O)n3C)C1)C1CCCCC1 (stereo not drawn)	none (no result: HIV TAR-Tat)
COc1cccc(Cn2cc3c(-c4ccc(OC)c(OC)c4)nnc-3c3cc4c(cc32)OCCO4)c1	HIV TAR-Tat 5.1
N#Cc1cc2c(=O)n3ccccc3nc2n(-c2ccccc2Br)c1=O	none
CCN1CCN(c2cc(C)nc3nc(-c4ccccc4)nn23)CC1	none
COCCCNC(=O)C1CCN(c2nnc(N3CCCCC3=O)s2)CC1	none (no result: CDC25B-CDK2 inh)
O=C(Nc1nnc(Cc2nc3ccccc3s2)s1)c1ccccc1	none (no result: CDC25B-CDK2 inh)
C#CC[n+]1cccc2cc(O)ccc21	CDC25B-CDK2 inh 5.2 (no result: HIV TAR-Tat)
Cc1c2c(=O)n(-c3ccccc3)[nH]c2cc(=O)n1Cc1cccnc1	none
O=C(c1ccco1)N(c1cc2sc(=O)oc2c2ccccc12)S(=O)(=O)c1ccccc1	CDC25B-CDK2 inh 19
Cc1cc(C)n(-c2cc(N3CCN(c4cc(Cl)ccc4C)CC3)ncn2)n1	none (no result: CDC25B-CDK2 inh)
O=C(CN1C(=O)c2cccc3cccc1c23)NCc1ccccn1	none
CC(C)Oc1ccc(C2CC(=O)Nc3nc(SCc4ccccc4F)[nH]c(=O)c32)cc1 (stereo not drawn)	none
O=S(=O)(c1cccc(F)c1)N1CCN(Cc2ccc3c(c2)OCO3)CC1	none (no result: HIV TAR-Tat)
Cc1cc(S(=O)(=O)[C@H]2CS(=O)(=O)C[C@@H]2N2CCN(c3ccccc3F)CC2)ccc1F	none
Cc1ccc(-c2ccccc2)n1-c1cccnc1	CDC25B-CDK2 inh 17.4
CCC1CCCCN1S(=O)(=O)c1ccc2[nH]c(=O)ccc2c1 (stereo not drawn)	HIV TAR-Tat 6.5 (no result: CDC25B-CDK2 inh)
O=c1c(NCCc2ccc(Cl)cc2)c(-c2ccccc2)c1=O	HIV TAR-Tat 6 (no result: CDC25B-CDK2 inh)
Cc1ccccc1N1CSC2=C(C#N)C(c3cccs3)CC(=O)N2C1 (stereo not drawn)	CDC25B-CDK2 inh 5.09
Cc1cc(C)cc(N(CC(=O)O)S(=O)(=O)c2c(C)n[nH]c2C)c1	none (no result: HIV TAR-Tat)
Cc1ccc(C)n1-c1cc(C(=O)O)ccc1Cl	none (no result: HIV TAR-Tat)
CN(C)CCNc1nc(NCc2ccccc2)c2cnn(C)c2n1	none (no result: CDC25B-CDK2 inh)
C=CCOc1ccc(C2c3c(-c4ccccc4O)n[nH]c3C(=O)N2Cc2ccncc2)cc1OC (stereo not drawn)	none
COc1ccc(C2CC(=O)N3CN(c4ccc(Cl)cc4)CSC3=C2C#N)c(OC)c1 (stereo not drawn)	CDC25B-CDK2 inh 6
O=C1c2ccccc2-c2onc3c(N4CCN(C(=O)c5ccco5)CC4)cc(NCc4ccco4)c1c23	HIV TAR-Tat 15
Cc1c2c(=O)n(-c3ccccc3)[nH]c2cc(=O)n1Cc1ccco1	HIV TAR-Tat 9.6
COC(=O)C1=C(OC(=O)CN2C(=O)CCC2=O)c2ccccc2S(=O)(=O)N1C	none
O=S(=O)(c1ccc(F)cc1)N1CCN(Cc2ccc3c(c2)OCO3)CC1	CDC25B-CDK2 inh 16
C=C1c2c(Cl)ccc(O)c2C(O)=C2C(=O)[C@]3(O)C(O)=C(C(N)=O)C(=O)[C@@H](N(C)C)[C@@H]3[C@@H](O)[C@H]12	HIV TAR-Tat 20 (no result: CDC25B-CDK2 inh)
S=C1NCCCN1C1CCCCC1	none (no result: HIV TAR-Tat)
CCC(C(=O)Nc1c(C)nc2ccc(Cl)cn2c1=O)c1ccccc1 (stereo not drawn)	none (no result: CDC25B-CDK2 inh)
C=CCSc1nc2c(c(=O)[nH]1)C(c1ccc(O)c(O)c1)CC(=O)N2 (stereo not drawn)	HIV TAR-Tat 19, CDC25B-CDK2 inh 16
Cc1onc(-c2ccccc2)c1NC(=O)Nc1ccc(C2=NC(C)(C)CO2)cc1	CDC25B-CDK2 inh 5.62 (no result: HIV TAR-Tat)
Cc1ccc(S(=O)(=O)NC(=O)Nc2ncc3c(n2)CC(c2ccco2)CC3=O)cc1 (stereo not drawn)	CDC25B-CDK2 inh 8.34
CCCCOc1ccc(C2=NS(=O)(=O)c3cc(S(=O)(=O)N4CCOCC4)ccc3N2)cc1	none (no result: CDC25B-CDK2 inh)
NC(=O)c1nc(-c2cc(F)ccc2F)nc2c1[nH]c(=O)n2-c1ccc(F)cc1	none (no result: CDC25B-CDK2 inh)
Cc1cccc(-c2noc(-c3cccnc3NCc3ccccn3)n2)c1	none
CCCn1nnc(NCc2ccc(Br)cc2)n1	none (no result: CDC25B-CDK2 inh)
